Bioassay records: PubChem BioAssay, several laboratories
NCOA3 inh: SRC3 coactivator transcriptional activity inhibitors, primary screen, cell-based, luminescence. Nuclear receptor coactivator 3 (Homo sapiens), Q9Y6Q9. HEK293 GAL4-SRC3 luciferase reporter. inhibition, % at 3.6 µM. 360,000 tested, 0.17% active. AID 588352, 2011;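 active = inhibition above a per-campaign cutoff, the mean of all compounds plus 3 SD, cut at about 60% in these data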;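 also: higher means less SRC3-driven luciferase light from the GAL4 reporter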
Gli-Sufu antag: Gli-Sufu pathway antagonists, primary screen, luciferase luminescence, Sufu-KO-LIGHT cells, uHTS | Sufu-KO-LIGHT fibroblasts, Gli luciferase reporter luminescence | inhibition, % at 5 µM | 340,000 tested, 0.74% active;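 active = inhibition above about 55%, limit read from the data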
NCOA2 inhibitor: inhibition of GAL4-SRC2 driven luciferase reporter, primary screen, SRC2 inhibitor project, cell-based, luminescence; Nuclear receptor coactivator 2 (Homo sapiens), Q15596; HEK293 GAL4-SRC2 luciferase reporter; inhibition, % at 9 µM; 370,000 tested, 0.17% active; AID 651957, 2012;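 active = inhibition above the mean inhibition of all tested compounds plus 3 SD, set per campaign, cut at about 52% in these data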
SRC1 inh: SRC1 coactivator transcriptional activity inhibitors, primary screen, cell-based, luminescence; Nuclear receptor coactivator 1 (Homo sapiens), Q15788; HEK293 GAL4-SRC1 luciferase reporter; inhibition, % at 3.6 µM; 360,000 tested, 0.12% active; AID 588354, 2011;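 active = inhibition above the campaign mean plus 3 SD, with each screening campaign given its own cutoff, cut at about 60% in these data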
COUP-TFII inh: NR2F2 transcriptional activity inhibitors, primary screen, cell-based, luciferase reporter, HEK293T, luminescence; inhibition, % at 8.6 µM; COUP transcription factor 2 (Homo sapiens), P24468; HEK293T NGFI-A luciferase reporter; 370,000 tested, 0.7% active;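 active = inhibition above a per-plate cutoff, mean inhibition of test wells between control levels plus 3 SD, cut at about 38% in these data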;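 also: cells cotransfected with COUP-TFII expression vector driving the NGFI-A reporter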
NR5A2 inv ag: LRH-1 (NR5A2) inverse agonists, primary screen, cell-based, luminescence, HEK293T, StAR-luciferase reporter. 360,000 tested, 0.13% active. AID 602396, 2012. inhibition, % at 3.6 µM. LRH-1 transfected, 24 h;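 active = inhibition above the mean inhibition of all tested compounds plus 3 SD, cut at about 73% in these data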
Gli-Sufu confirm: Gli-SUFU pathway antagonists, confirmation, single concentration, luciferase luminescence, Sufu-KO-LIGHT cells; shares compounds with Gli-Sufu antag; Gli luciferase reporter; inhibition, % at 5 µM; 2,500 tested, 40% active; AID 602428, 2012;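 active = mean inhibition at 5 µM reaching about 45%, limit read from the data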
Gli cytotox: cytotoxicity in Sufu-KO-LIGHT cells, confirmation, cytotoxicity control for Gli-SUFU antagonist project, cell-based, ATP luminescence, single concentration. shares compounds with Gli-Sufu antag. cytotoxicity, % at 5 µM. 2,500 tested, 32% active. AID 651994, 2013;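 active = mean cytotoxicity at 5 µM above about 25%, limit read from the data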;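 also: cells exposed to compound overnight for roughly 16 to 18 hours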
Wnt3a counter: Wnt3a reporter signal inhibition, confirmation, counter-screen for Gli-SUFU antagonist project, Wnt-LIGHT cells, luminescence, single concentration; AID 651995, 2013; Wnt3a-driven luciferase reporter; shares compounds with Gli-Sufu antag; 2,500 tested, 20% active; inhibition, % at 6.25 µM;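 active = mean inhibition above about 25%, limit read from the data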
Hits are given with their value; n = inactive; x = not tested or not shown. This is a sample that favours compounds with a hit; in the whole collection about 1.3% have one here.

SMILES | NCOA3 inh | Gli-Sufu antag | NCOA2 inhibitor | SRC1 inh | COUP-TFII inh | NR5A2 inv ag | Gli-Sufu confirm | Gli cytotox | Wnt3a counter
COc1ccc(N2CCN(CCNS(=O)(=O)c3c(C(C)C)cc(C(C)C)cc3C(C)C)CC2)cc1 | x | x | n | x | n | x | x | x | x
COc1cc(C(C#N)N2CCOCC2)ccc1O (stereo not drawn) | n | 55 | n | n | n | n | n | n | n
O=C1N(CCCO)CCC12CCCCC2 | x | x | n | x | n | x | x | x | x
CCC(=O)NC(c1ccc(C)cc1)c1ccc2cccnc2c1O (stereo not drawn) | 64 | 89 | n | n | n | n | 82 | 42 | 83
O=C(Cn1c(-c2cncs2)nc2ccccc21)NCc1cccs1 | x | x | n | x | n | x | x | x | x
CC(C)c1ccc(CC(=O)N2CCC2(C)C(=O)Nc2cccc(C#N)c2)cc1 (stereo not drawn) | n | x | n | n | n | n | x | x | x
CCCCc1ccc(NC(=O)C(=O)NCCN2CCN(Cc3ccc([N+](=O)[O-])cc3)CC2)cc1 | n | 56 | n | n | n | n | n | n | n
COc1cc(C2C3=C(COC3=O)Oc3cc4c(cc32)OCO4)cc(OC)c1OC(C)=O (stereo not drawn) | n | 63 | n | n | n | n | 50 | 63 | n
COc1cccc(CNC(=O)Cn2c(-c3ccccc3)cc(C(C)=O)c2C)c1OC | x | x | n | x | n | x | x | x | x
CC(=O)NC(Cc1ccccc1C)C(=O)NC1CCN(C(=O)NCc2ccccc2)CC1 (stereo not drawn) | n | 58.4 | n | n | n | n | n | n | n
COc1cccc(NC(=O)CCS(=O)(=O)c2ccc3c(c2)oc(=O)n3C)c1 | n | n | n | n | n | n | n | 26 | n
COc1ccc(CCN2CC(C(=O)NCCc3ccc(F)cc3)CCC2=O)cc1 (stereo not drawn) | n | n | n | n | n | n | x | x | x
Oc1ccccc1Nc1nc(NCc2ccco2)c2ccccc2n1 | n | n | n | n | n | n | x | x | x
CCOc1cccc(-c2c(C(=O)N/N=C(\C)c3ccccn3)nnn2-c2nonc2N)c1 | n | 74.6 | n | n | n | n | 85.7 | 50.9 | 87.6
CC1Cn2c(CCc3ccccc3)nnc2S1 (stereo not drawn) | n | n | n | n | n | n | n | n | n
COCCN(C(=O)CSc1nnc(-c2ccccc2F)n1N)c1c(N)n(Cc2ccccc2)c(=O)[nH]c1=O | n | n | n | n | n | n | n | n | n
O=C(Cn1cnc2c(NCc3ccccc3)ncnc21)N1CCN(c2ccccn2)CC1 | n | n | n | n | n | n | x | x | x
COCCC(=O)Nc1ccc2c(c1)CN(C(=O)CSC)CC2 | n | n | n | n | n | n | x | x | x
CC1(C)Cc2c(sc3nc(-c4ccccc4)n(N)c(=O)c23)CO1 | n | 74 | n | n | n | n | n | n | n
COc1ccc(C(=O)CSc2nnc(-c3ccccn3)n2-c2ccccc2)cc1 | x | x | n | x | n | x | x | x | x
CN(C)P(=O)(Nc1cccc2ccccc12)Nc1cccc2ccccc12 | n | n | n | n | n | n | n | n | n
CNC(=S)N/N=C/c1c(C(=O)OC)cnn1-c1ccc(Cl)cc1 | x | x | x | x | n | x | x | x | x
Cc1ccc(-c2c(NC(=O)Nc3ccc(F)cc3)nc3ncccn23)cc1 | x | x | n | x | n | x | x | x | x
O=C(NCc1ccccn1)c1ccc(Cn2cc(C(F)(F)F)ccc2=O)cc1 | n | 61.8 | n | n | n | n | n | n | n
COc1cccc(CNC(=O)C(NS(=O)(=O)c2ccc3c(c2)CCN3C(C)=O)C(C)C)c1 (stereo not drawn) | n | 61 | n | n | n | n | n | n | n
SMILES | NCOA3 inh | Gli-Sufu antag | NCOA2 inhibitor | SRC1 inh | COUP-TFII inh | NR5A2 inv ag | Gli-Sufu confirm | Gli cytotox | Wnt3a counter
c1ccc(-c2nc(-c3ccncc3)no2)cc1 | n | n | n | n | n | n | x | x | x
Cc1cc(O)c(Sc2ncn[nH]2)cc1NS(=O)(=O)c1ccc(Cl)cc1 | n | n | n | n | n | n | x | x | x
O=C(c1ccc(Cl)cc1)c1ccc(OCC(=O)N2CCOCC2)cc1 | n | 69 | n | n | n | n | n | n | n
COc1cc(CCNC(=O)c2ccccc2NC(=O)C2=C(C)OCCS2)cc(OC)c1OC | n | 99 | n | n | n | n | n | n | n
CN(C)c1ccc(NC(=O)CN2CCC(N3CCCCC3)CC2)cc1 | n | n | n | n | n | n | n | n | n
COc1ccc(NC(=S)N2CCN(Cc3ccccc3)CC2)cc1 | n | n | n | n | n | n | x | x | x
Cc1ccc(-c2cn(-c3ccc(OC(F)F)cc3)c3[n+]2CCCCC3)cc1 | n | 83 | n | n | n | n | 86 | 41 | n
Cc1cccnc1NC(=O)C1CCN(S(=O)(=O)c2c(C)noc2/C=C/c2ccco2)CC1 | n | n | n | n | n | n | x | x | x
CCCCOc1ncnc2c1[nH]c1ccc(OC)cc12 | x | n | n | x | n | x | x | x | x
Cc1ccc(OCC(=O)Nc2cccc(S(=O)(=O)N3CCCC3)c2)cc1C | n | x | n | n | n | n | x | x | x
COc1cccc(CNc2nc3cc(-c4ccc(OC)c(OC)c4)sc3c(=O)n2C)c1 | n | x | n | n | n | n | x | x | x
CCOc1ccc(Br)cc1S(=O)(=O)Nc1cccc(S(=O)(=O)Nc2ccccc2C(=O)O)c1 | n | 55.4 | n | n | n | n | n | n | n
CCN(CC)S(=O)(=O)c1cccc(NC(=O)CC2CCCC2)c1 | n | 57 | n | n | n | n | n | n | n
Cc1ccc(S(=O)(=O)Nc2ccc3nc(C)sc3c2)cc1 | n | n | x | n | x | n | x | x | x
O=C(N=Nc1c(O)[nH]c2ccc(Br)cc12)c1ccccc1-n1cccc1 | n | 57 | n | n | n | n | n | 34 | n
COc1ccc(-c2nnc(SCC(=O)NN=Cc3c(O)ccc4ccccc34)n2-c2ccc(OC)cc2)cc1 | x | x | n | x | n | x | x | x | x
CCCCC(=O)NC(c1ccccc1OC)c1ccc2cccnc2c1O (stereo not drawn) | n | n | n | n | n | n | x | x | x
O=c1[nH]c(C2CCN(S(=O)(=O)c3ccc(C(F)(F)F)cc3)CC2)nc2c1nnn2Cc1cccc(F)c1 | n | 56 | n | n | n | n | n | 25 | n
Cc1cc(C)c(C(=O)Cn2cnc3cc([N+](=O)[O-])ccc3c2=O)cc1C | n | n | n | n | n | n | x | x | x
COC(=O)C1=C(C)N(C)C(=NCc2cc(OC)c(OC)c(OC)c2)NC1c1cccc(C(F)(F)F)c1 (stereo not drawn) | x | x | n | x | n | x | x | x | x
CN1CCc2c(sc3c2c(=O)n(-c2ccccc2)c2nnc(SCc4ccc(Cl)cc4)n32)C1 | n | n | n | n | n | n | n | n | n
O=C(Nc1cc(Sc2nc3ccccc3s2)cc([N+](=O)[O-])c1)c1ccccc1 | n | n | n | n | n | n | x | x | x
